Screening data from PubChem BioAssay.
p53ts 39C tox: p53ts cell cytotoxicity, nonpermissive temperature. H1299-p53A138V viability at 39C, ATP luminescence, 24 h. 130,000 compounds, 1.5% hits. Potency, µM (highest dose often 46.1 µM), hits mostly cytotoxic. AID 902; also: nearly all actives have a fitted effect of over 55% in size
p53ts 32C tox: p53ts cell cytotoxicity, permissive temperature; H1299-p53A138V at 32C, ATP luminescence viability, 24 h; 130,000 compounds, 0.93% hits; AID 924; Potency, µM (series often up to 46.1 µM), usual class: cytotoxic; also: nearly all actives have a fitted effect of over 55% in size
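H1299-p53 A138V cells (temperature-sensitive p53) exposed 24 h to up to 46 uM compound at 32C, where p53 is wild-type in conformation. Viability read as ATP luminescence and normalised to DMSO and 100 uM tamoxifen. AC50 fitted with the Hill equation.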
Peg3 imprint: induces erasure of genomic imprints in mouse ES cells; mouse ES Peg3-LacZ reporter, beta-gal luminescence, 40 h; Potency, µM (doses to about 60.7 µM), most hits filed as activators; 110,000 compounds, 0.02% hits; AID 1948
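Each well holds 300 Peg3LacZ-Neo (maternal) female ES cells incubated 40 h at 37C, 5% CO2. LacZ is measured by BetaGlo luminescence, with AC50 and maximum efficacy derived from dose-response curves.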
IkB signaling: suppresses IkB signaling in ABC-DLBCL reporter cells. 110,000 compounds, 0.04% hits. ABC-DLBCL IkBa-CBG/CBR dual luciferase ratio, 4 h; response scale: scaled: untreated 0%, proteasome inhibitor 100%. Potency, µM (series often up to 57.1 µM). AID 445; active = well fitted curve in the direction sought with a large enough effect in the signal ratio, not every such curve was filed as active; inconclusive = small, poorly fitted or top-dose-only effect, or a change in a side signal; the % refers to the signal ratio;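 also: the direction sought is a rising ratio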
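In this assay, an IκBα–CBG68 fusion accumulates when IKK-driven degradation is blocked; native CBR normalizes for cell number. OCI-Ly3 cells were treated 4 h with compound and doxycycline, then green and red light read after Chroma-Glo addition.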
Hits are given with their value; - = inactive; ? = inconclusive; . = no result given; ! = a repeat was not active; [ ] = dose if it differs, or a comment. Sampled rows, rich in hits. Any-hit rate of the full collection: about 1.7%. Unless noted, calls follow the shape of the dose curve; as a rule, active = well fitted curve in the direction sought with a large enough effect; inconclusive = small, poorly fitted or top-dose-only effect, or another doubt; inactive = no such curve, though single readings can be large; an effect the other way counts as inactive or inconclusive.

SMILES	p53ts 39C tox	p53ts 32C tox	Peg3 imprint	IkB signaling
Cc1ccc(-n2ncc(C(=O)NC3CCCCC3)c2C2CCN(C(=O)OC(C)(C)C)CC2)cc1	-	-	-[10.9 µM]	-
COc1ccc(C)cc1NC(=O)C(Cc1ccccc1)NS(=O)(=O)c1ccc(Br)s1 (centres undefined)	13µM	?	-[10.9 µM]	-
Cc1c(C)c2c(c(C)c1O)CCC(C)(COc1ccc(CC3SC(=O)NC3=O)cc1)O2 (centres undefined)	.	.	-	.
Cn1c(CN2CCCCC2)nc2cc(NC(=O)c3cccc(Br)c3)ccc21	-	-	-[10.9 µM]	?
CCNC(=O)c1ccc2c(c1)nc1n2CCCCC1	?	?	-[10.9 µM]	-
CCNc1ncc2nc(-c3cccs3)c(=O)n(Cc3ccc(F)cc3)c2n1	-	-	-	-[11.4 µM]
O=c1cc(-c2ccccc2)nc2cc(-c3ccc(F)cc3)[nH]n12	10µM	-	-[10.9 µM]	?
O=C(CCS(=O)(=O)c1nc(-c2ccc3c(c2)OCO3)cc(C(F)(F)F)n1)Nc1ccc(F)cc1F	-	-	?	?
Oc1ccc(/C=C/c2cc(O)cc(O)c2)cc1	6.3µM	10µM!	-	-
COc1ccccc1N1CCN(Cc2nc(-c3cc(OC)c(OC)c(OC)c3)no2)CC1	-	-	-[10.9 µM]	?
COc1ccc(OC)c(CNS(=O)(=O)c2ccc(-c3coc(C)n3)cc2)c1	-	-	-[10.9 µM]	-
c1ccc(-c2nc(-c3ccccn3)no2)cc1	7.1µM	5.6µM	.	.
Cc1cccc2c1N(Cc1ccccc1OCCC(C)C)C(=O)C2=O	?	-	-[10.9 µM]	-
CC1(COc2ccc(C[C@H]3SC(=O)NC3=O)cc2)CCCCC1	39.8µM	?	-	?
COc1ccc(-c2csc3ncnc(Nc4ccc(OC)cc4OC)c23)cc1	-	-	-[10.9 µM]	?
Cc1ccc(NC(=O)c2cc(C)n(-c3ccccc3)c2C)cc1	7.1µM	.	.	.
O=C(c1cc2ccc3cccnc3c2[nH]1)N1CCN(c2cccc(Cl)c2)CC1	-	-	-[10.9 µM]	-
NC(=O)c1ccccc1N/C=C/C(=O)c1cccs1	?	11µM	.	.
COc1ccc(-c2[nH]c(-c3ccc(F)cc3)nc2SCC(=O)Nc2ccc(OC)c(OC)c2)cc1	-	-	-[10.9 µM]	-
Cc1ccc(S(=O)(=O)Nc2cccc(-c3ccc(N4CCC(C)CC4)nn3)c2)s1	3.98µM	12.6µM	-[10.9 µM]	?
COC(=O)CCN(c1ccccc1)C(CNS(=O)(=O)c1ccccc1)c1ccccc1 (centres undefined)	-	-	-[10.9 µM]	?
Cc1ccc(C)c(NS(=O)(=O)c2ccc3oc(=O)c4ncn(C)c4c3c2)c1	7.9µM	?	-[10.9 µM]	?
COc1cc(C(=O)Nc2ccc(OCc3cc(=O)n4cccc(C)c4n3)cc2)cc(OC)c1OC	32µM	?	-[10.9 µM]	-
Cc1cc(S(=O)(=O)Nc2ccccc2C(=O)O)ccc1F	-	-	.	.
CC(C)c1ccc(NC(=O)c2ccc3c(c2)CCCN3S(C)(=O)=O)cc1	-	13µM	-[10.9 µM]	-
SMILES	p53ts 39C tox	p53ts 32C tox	Peg3 imprint	IkB signaling
CCOC(=O)c1c(NC(=O)c2cc(OCC)c(OCC)c(OCC)c2)sc2c1CCCCC2	-	-	-[10.9 µM]	-
O=S(=O)(NCCO)c1cccc2cccnc12	-	-	-	-
Cc1ccc2[nH]cc(C(c3ccccc3)c3ccc(C)s3)c2c1 (centres undefined)	12.6µM	?	-[10.9 µM]	?
COc1cccc(-c2nccc(N(C)Cc3ccco3)n2)c1	10µM	10µM	-	-[11.4 µM]
Oc1cc(O)cc(/C=C\c2ccc(O)c(O)c2)c1	?	13µM	.	-
COc1cc(-c2noc(CN3CCN(c4ccccc4)CC3)n2)cc(OC)c1OC	25µM	-	-[10.9 µM]	-
COc1ccc(C)cc1NC(=O)C(Cc1ccccc1)NS(=O)(=O)c1cccs1 (centres undefined)	-	-	-[10.9 µM]	-
O=C(Cn1c(=O)n(Cc2ccccc2)c(=O)c2sc3ccccc3c21)Nc1ccccc1	12.6µM	?	-[10.9 µM]	-
O=S(=O)(Nc1cccc(-c2ccc(N3CCCCC3)nn2)c1)c1ccc(F)cc1F	?	12.6µM	-[10.9 µM]	-
CC(=O)Nc1ccc(N/C=C/C(=O)c2ccc(C)o2)cc1	-	-	?	-
COCCCNC(=O)c1cnc2sc(N3CCCCCC3)nn2c1=O	-	-	-[10.9 µM]	-
C=C[C@@]1(C)CC(=O)[C@@]2(O)[C@@]3(C)[C@H](O)CCC(C)(C)[C@@H]3[C@H](O)[C@H](OC(C)=O)[C@]2(C)O1	-	-	.	-
CC(=O)Oc1cccc(C)c1	.	.	-	.
Cc1ccc(Cc2cn3cc(-c4ccc(F)cc4)nc3s2)cc1	7.9µM	?	-[10.9 µM]	-
Cc1ccc(C(=O)/C=C/Nc2ccccc2C(N)=O)o1	13µM	13µM	-	?
Oc1ccc(/C=C\c2cc(O)cc(O)c2)cc1	7.9µM	7.9µM	-	-
c1ccc(-c2noc(COc3ccc4c(c3)OCO4)n2)cc1	-	-	-	-
COC(=O)[C@@]1(Cc2ccc(OC)cc2)[C@@H]2C(=CC(=O)[C@H]2CC(=O)C(=O)N2CCCC2)CN1C(=O)c1ccccc1	-	-	-	.
COc1ccc(-c2cc(C(F)(F)F)nc(S(=O)(=O)CCCC(=O)Nc3ccccc3C(F)(F)F)n2)cc1OC	5µM	?	-[10.9 µM]	?
CC(=O)c1ccc(NC(=O)c2ccn[nH]2)cc1	10µM	13µM	-	-
CC(C)CCNC(=O)c1ccc2c(c1)nc1n2CCCCC1	3.2µM	16µM	-[10.9 µM]	?
O=Nc1c(-c2c(O)[nH]c3cc(Br)ccc23)[nH]c2ccccc12	13µM	13µM	-	.
CCOC(=O)c1cc(-c2ccc(C)cc2)n(CC(=O)Nc2ccc(OC)c(Cl)c2)c1C	7.9µM	?	-[10.9 µM]	-
Nc1c(-c2nc(-c3ccc4c(c3)OCO4)cs2)c2ccccn2c1C(=O)c1ccccc1	-	-	-[10.9 µM]	-
CCN(CC)c1ccc2c(Cl)c(Br)c(=O)oc2c1	?	13µM	.	?
SMILES	p53ts 39C tox	p53ts 32C tox	Peg3 imprint	IkB signaling
Cc1ccc(/C=C/C(=O)Nc2ccccc2C(N)=O)o1	5µM	7.9µM	-[10.9 µM]	?
Clc1ccc(-c2nnn3c2nc(NCc2ccc4c(c2)OCO4)c2ccccc23)cc1	-	-	-[10.9 µM]	?
CC1CCc2onc(C(=O)N3CCN(c4cccc(Cl)c4)CC3)c2C1 (centres undefined)	-	-	-[10.9 µM]	?
COC(=O)c1ccc2c(=O)n(CCCCCC(=O)N3CCN(c4cc(C)ccc4C)CC3)c(=O)[nH]c2c1	6.31µM	15.8µM	-[10.9 µM]	?
O=C(/C(C=Nc1ccc(Br)cc1)=C(/O)c1ccco1)C(F)(F)F	11µM	11µM	.	.
Cc1ccc(Nc2nc3nonc3[nH]c2=O)cc1C	10µM	13µM	-	?
